According to PubChem BioAssay (NCI):
The panel holds about 79,000 compounds, 15% with a hit somewhere; the sample as a whole holds those more often. Calls of active or inactive are those of the source. No stated cut-off is given here; in the data, active means growth inhibition above about 70%; inactive means the rest.

How the values were obtained:
[1] = NCI Yeast Anticancer Drug Screen. Data for the rad52 strain (AID 147);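 further: 0% = growth of vehicle-treated control cultures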; conditions: S. cerevisiae rad52 mutant growth inhibition, active compounds read high
How it was run: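 Measured: yeast growth inhibition. System: strain with a defined DNA damage repair alteration. Reference: vehicle-treated control cultures.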

[2] = NCI Yeast Anticancer Drug Screen. Data for the wt1 strain (AID 149);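 further: 0% = growth of vehicle-treated wt1 cultures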; conditions: S. cerevisiae wt1 strain (SPY 50644) growth inhibition, active compounds read high
How it was run: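 The wt1 strain was treated with compounds, and growth was compared with vehicle-treated cultures to give inhibition.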

[3] = NCI Yeast Anticancer Drug Screen. Data for the rad50EPP+ strain (AID 151);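 further: 0% = growth of vehicle-treated control cultures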; conditions: S. cerevisiae rad50 mutant strain, active compounds read high
How it was run: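 One strain with a rad50 alteration (rad50EPP+) was compound-treated, its growth then compared to that of vehicle controls.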

[4] = NCI Yeast Anticancer Drug Screen. Data for the mgt1 strain (AID 153); conditions: S. cerevisiae mgt1 mutant growth inhibition, active compounds read high
How it was run: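 After exposure of the mgt1 yeast mutant to compound, growth was measured and reported as inhibition compared with vehicle controls.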

[5] = NCI Yeast Anticancer Drug Screen. Data for the rad50 strain (AID 155);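 further: 0% = growth of vehicle-only cultures of the same strain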; conditions: S. cerevisiae rad50 strain growth inhibition, active compounds read high
How it was run: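 Cells are treated with compound, grown, and their growth is then scored against vehicle-only cultures of the same repair-deficient yeast strain.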

[6] = NCI Yeast Anticancer Drug Screen. Data for the mec2-1 strain (AID 157); conditions: S. cerevisiae mec2-1 strain, active compounds read high
How it was run: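 Test agents were screened against the mec2-1 yeast strain, with defined DNA repair or cell cycle alteration. Growth was scored as inhibition against vehicle-only controls.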

[7] = NCI Yeast Anticancer Drug Screen. Data for the rad14 strain (AID 159);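 further: 0% = growth of vehicle-treated control cultures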; conditions: S. cerevisiae rad14 strain growth inhibition, active compounds read high
How it was run: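 Readout: yeast growth inhibition, referenced to vehicle-only cultures. Strain bears a defined alteration in DNA damage repair.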

[8] = NCI Yeast Anticancer Drug Screen. Data for the sgs1 mgt1 strain (AID 161);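 further: 0% = growth of cultures given vehicle only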; conditions: S. cerevisiae sgs1 mgt1 strain, active compounds read high
How it was run: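 Genetically altered yeast, compound exposure, growth inhibition relative to vehicle.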

[9] = NCI Yeast Anticancer Drug Screen. Data for the CLN2oe strain (AID 163);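 further: 0% = growth of vehicle-only control cultures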; conditions: S. cerevisiae CLN2oe strain, active compounds read high
How it was run: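 Here, growth inhibition in a cell-cycle-altered yeast strain after compound exposure was quantified against vehicle control growth.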

[10] = NCI Yeast Anticancer Drug Screen. Data for the cln2 rad14 strain (AID 165);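 further: 0% = growth equal to vehicle treated cultures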; conditions: S. cerevisiae cln2 rad14 strain, active compounds read high
How it was run: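 Growth of compound-exposed yeast (cln2 rad14 genotype) measured and expressed as inhibition relative to vehicle.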

[11] = NCI Yeast Anticancer Drug Screen. Data for the bub3 strain (AID 167); conditions: S. cerevisiae bub3 mutant strain, active compounds read high
How it was run: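 Part of a panel of yeast mutants defective in DNA damage repair or cell cycle regulation. Each strain is grown with compound, and inhibition is calculated relative to solvent-treated cultures.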

[12] = NCI Yeast Anticancer Drug Screen. Data for the wt2 strain (AID 169);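 further: 0% = growth of vehicle-treated yeast cultures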; conditions: S. cerevisiae wt2 strain growth inhibition, active compounds read high
How it was run: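 Genetically defined yeast strains from a DNA-repair/cell-cycle panel were used. Compound-exposed yeast growth was measured, and the inhibition was calculated relative to vehicle treatment.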

[13] = NCI Yeast Anticancer Drug Screen. Data for the mlh1 strain (AID 171);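 further: 0% = growth of vehicle-treated control cultures of the same strain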; conditions: S. cerevisiae mlh1 strain growth inhibition, active compounds read high
How it was run: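 Here the genetically defined yeast mutant is grown with each compound, and the extent to which its growth falls below that of vehicle-exposed cells is reported.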

[14] = NCI Yeast Anticancer Drug Screen. Data for the sgs1 strain (AID 173);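 further: 0% = growth of vehicle-only control cultures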; conditions: S. cerevisiae sgs1 mutant, active compounds read high
How it was run: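 Relative growth inhibition, referenced to vehicle, was determined in a yeast strain with a defined alteration affecting DNA damage repair or cell cycle control after compound exposure.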

[15] = NCI Yeast Anticancer Drug Screen. Data for the mlh1 rad18 strain (AID 175); conditions: S. cerevisiae mlh1 rad18 strain growth inhibition, active compounds read high
How it was run: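 In this whole-cell yeast screen, a strain with altered DNA damage repair is challenged with compound, and its growth is measured against matched vehicle-treated controls.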

[16] = NCI Yeast Anticancer Drug Screen. Data for the rad18 strain (AID 177); conditions: S. cerevisiae rad18 mutant growth inhibition, active compounds read high
How it was run: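 Screen uses a yeast strain with a defined lesion in DNA damage repair; compound effect is read as loss of growth compared to untreated vehicle cultures.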

[17] = at 5.0 µM (retest, dose inferred, filed as 0.5)
[18] = at 50.0 µM (retest, dose inferred, filed as 5.0)

Measured: growth inhibition

C(=N/NC1=NCCN1)/c1c2ccccc2c(/C=N\NC2=NCCN2)c2ccccc12
inactive: [2]; at 1.2 µM -4% | [2]; at 3.7 µM 9% | [2]; at 11.0 µM 9% | [2]; at 33.0 µM 52% | [3]; at 1.2 µM 6% | [3]; at 3.7 µM 33% | [4]; at 1.2 µM -8% | [4]; at 3.7 µM -6% | [4]; at 11.0 µM 4% | [4]; at 33.0 µM 64% | [5]; at 1.2 µM 63% | [6]; at 1.2 µM 6% | [6]; at 3.7 µM 1% | [6]; [17] -13% | [6]; at 11.0 µM 20% | [7]; at 1.2 µM -9% | [7]; at 3.7 µM -25% | [7]; at 11.0 µM -3% | [7]; at 33.0 µM 67% | [8]; [17] -7% | [9]; at 1.2 µM -2% | [9]; at 3.7 µM -12% | [9]; at 11.0 µM 13% | [9]; at 33.0 µM 58% | [10]; [17] 7% | [10]; [18] 56% | [10]; at 50.0 µM 62.5% | [11]; at 1.2 µM -17% | [11]; at 3.7 µM -21% | [11]; [17] -35% | [11]; at 11.0 µM -17% | [11]; at 33.0 µM 58% | [12]; at 1.2 µM -4% | [12]; at 3.7 µM -6% | [12]; at 11.0 µM 11% | [13]; at 1.2 µM 11% | [13]; at 3.7 µM 16% | [13]; at 11.0 µM 21% | [14]; at 1.2 µM 0% | [14]; at 3.7 µM 8% | [14]; at 11.0 µM 22% | [15]; [17] -14% | [16]; at 1.2 µM -3% | [16]; at 3.7 µM -6% | [16]; at 11.0 µM 4%
active: [1]; at 1.2 µM 70% | [1]; at 3.7 µM 86% | [1]; at 11.0 µM 94% | [1]; at 33.0 µM 94% | [1]; at 100.0 µM 96% | [2]; at 100.0 µM 86% | [3]; at 11.0 µM 81% | [3]; at 33.0 µM 92% | [3]; at 100.0 µM 94% | [4]; at 100.0 µM 90% | [5]; at 3.7 µM 85% | [5]; [17] 74% | [5]; at 11.0 µM 93% | [5]; at 33.0 µM 94% | [5]; [18] 88% | [5]; at 50.0 µM 82.2% | [5]; at 100.0 µM 94% | [6]; at 33.0 µM 81% | [6]; [18] 80% | [6]; at 50.0 µM 83.6% | [6]; at 100.0 µM 90% | [7]; at 100.0 µM 89% | [8]; [18] 90% | [8]; at 50.0 µM 85.2% | [9]; at 100.0 µM 84% | [11]; [18] 83% | [11]; at 50.0 µM 79.7% | [11]; at 100.0 µM 88% | [12]; at 33.0 µM 79% | [12]; at 100.0 µM 86% | [13]; at 33.0 µM 73% | [13]; at 100.0 µM 90% | [14]; at 33.0 µM 81% | [14]; at 100.0 µM 92% | [15]; [18] 83% | [16]; at 33.0 µM 78% | [16]; at 100.0 µM 92%

C=C(C)[C@@H]1CCc2c(O)c(O)c(=O)cc(C)c2C1
active: [1]; at 33.0 µM 77% | [1]; at 100.0 µM 98% | [2]; at 100.0 µM 99% | [3]; at 100.0 µM 98% | [4]; at 33.0 µM 90% | [4]; at 100.0 µM 98% | [5]; at 33.0 µM 80% | [5]; [18] 97% | [5]; at 50.0 µM 91.6% | [5]; at 100.0 µM 98% | [6]; [18] 99% | [6]; at 50.0 µM 93% | [6]; at 100.0 µM 98% | [7]; at 33.0 µM 85% | [7]; at 100.0 µM 99% | [8]; [18] 99% | [8]; at 50.0 µM 92.8% | [9]; at 33.0 µM 90% | [9]; at 100.0 µM 99% | [10]; [18] 93% | [10]; at 50.0 µM 91.3% | [11]; at 33.0 µM 82% | [11]; [18] 96% | [11]; at 50.0 µM 92.2% | [11]; at 100.0 µM 98% | [12]; at 33.0 µM 91% | [12]; at 100.0 µM 97% | [13]; at 33.0 µM 85% | [13]; at 100.0 µM 99% | [14]; at 33.0 µM 81% | [14]; at 100.0 µM 98% | [15]; [18] 96% | [15]; at 50.0 µM 92.2% | [16]; at 33.0 µM 76% | [16]; at 100.0 µM 98%
inactive: [1]; at 1.2 µM 0% | [1]; at 3.7 µM 21% | [1]; at 11.0 µM 38% | [2]; at 1.2 µM 7% | [2]; at 3.7 µM 25% | [2]; at 11.0 µM 37% | [2]; at 33.0 µM 58% | [3]; at 1.2 µM -3% | [3]; at 3.7 µM 8% | [3]; at 11.0 µM 39% | [3]; at 33.0 µM 68% | [4]; at 1.2 µM 10% | [4]; at 3.7 µM 26% | [4]; at 11.0 µM 41% | [5]; at 1.2 µM -10% | [5]; at 3.7 µM 11% | [5]; [17] 41% | [5]; at 11.0 µM 37% | [6]; at 1.2 µM 2% | [6]; at 3.7 µM 22% | [6]; [17] 41% | [6]; at 11.0 µM 32% | [6]; at 33.0 µM 61% | [7]; at 1.2 µM -30% | [7]; at 3.7 µM -14% | [7]; at 11.0 µM 37% | [8]; [17] 46% | [9]; at 1.2 µM 2% | [9]; at 3.7 µM 20% | [9]; at 11.0 µM 33% | [10]; [17] 3% | [11]; at 1.2 µM 8% | [11]; at 3.7 µM 23% | [11]; [17] 52% | [11]; at 11.0 µM 43% | [12]; at 1.2 µM -69% | [12]; at 3.7 µM -31% | [12]; at 11.0 µM -27% | [13]; at 1.2 µM 25% | [13]; at 3.7 µM 36% | [13]; at 11.0 µM 55% | [14]; at 1.2 µM 1% | [14]; at 3.7 µM 24% | [14]; at 11.0 µM 50% | [15]; [17] 57% | [16]; at 1.2 µM 1% | [16]; at 3.7 µM 34% | [16]; at 11.0 µM 48%
